# Screens as filed in PubChem BioAssay.
# In the library only some 6.5% were active in any assay of this set; here they are far more common.
# MARV entry inh = blocks Marburg virus binding to or entry into cells; Marburg virus pseudotyped entry inhibition, cell reporter; Potency, µM (series often up to 37.8 µM), without a hit: top-dose activity change, negative = inhibition, actives largely listed as inhibitors; actives 1.8% (n = 300,000); AID 540276; calls by dose curve; tested in HEK293 cells; further: potency means the concentration at half of the fitted maximal effect
# VACV Venus inh = vaccinia inhibition (Venus reporter); Vaccinia virus Venus reporter expression, fluorescence; Potency, µM (top dose mostly 36.5 µM), for inactives: at the highest dose activity change, negative = inhibition, most hits filed as inhibitors; actives 0.46% (n = 330,000); calls by dose curve; tested in A549 cells; further: potency means the concentration at half of the fitted maximal effect; nearly all actives have a fitted effect of over 30% in size
# FMDV inh = foot and mouth disease virus antiviral activity. FMDV antiviral cell-based qHTS. Potency, µM (titrated, usually from 57.9 µM), for inactives: at the highest dose activity change, negative = inhibition, hits mostly inhibitors. actives 1.2% (n = 410,000); calls by dose curve; tested in HEK293T cells; further: read-out not given here; potency means the concentration at half of the fitted maximal effect; nearly all actives have a fitted effect of over 45% in size
# Lassa entry inh = Lassa virus entry inhibition; Lassa virus pseudotype entry inhibition, cell reporter; Potency, µM (top dose mostly 37.9 µM), for the others: at the highest dose activity change, negative = inhibition, most hits filed as inhibitors; actives 1.2% (n = 300,000); AID 540256; calls by dose curve; tested in HEK293 cells; further: potency means the concentration at half of the fitted maximal effect; nearly all actives have a fitted effect of over 50% in size
# Vaccinia mCherry = vaccinia inhibition (mCherry reporter) | Potency, µM (top dose mostly 36.5 µM), without a hit: top-dose activity change, negative = inhibition, usual class: inhibitors | AID 720579 | Vaccinia virus mCherry reporter infection, fluorescence | actives 0.63% (n = 310,000); calls by dose curve; tested in A549 cells; further: potency means the concentration at half of the fitted maximal effect; nearly all actives have a fitted effect of over 35% in size
# HCMV antiviral = inhibitors of human cytomegalovirus | HFF cells, HCMV-luciferase reporter, 72 h; stronger effect = lower value | activity change, negative = inhibition, % at 57.5 µM | actives 4.5% (n = 410,000) | AID 1259415; in the data active means activity change below about -60%; inconclusive means no clear call, values can overlap the other calls; inactive means above about -39%
#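 Compounds were evaluated in HFFs infected with an HCMV luciferase reporter virus (MOI 1 PFU/cell). Luciferase in lysates collected 72 h post infection served as the replication measure.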
# * hit, by the source's call; i = inactive; ? = inconclusive; / = not tested or not shown; [ ] = another dose, or the depositor's remark. On the % scale 0 is the no-effect control and ±100 the full control effect.
SMILES,MARV entry inh,VACV Venus inh,FMDV inh,Lassa entry inh,Vaccinia mCherry,HCMV antiviral
CN(C)c1ccc(/C=C/c2ccnc3c(N)cccc23)cc1,/,-12%,/,/,-18%,/
COc1cccc(OC)c1C(=O)OCC(=O)N1CCC(Cc2ccccc2)CC1,5%[46.1 µM],-8%,-6%,-6%[46.1 µM],i,-99*
COc1ccc(Br)c(Cn2c(C)c(C(=O)NCc3ccc(F)cc3)sc2=O)c1,/,-8%,-17%,/,i,9
O=C(Nc1ccc(Cl)c(C(F)(F)F)c1)NC1CC2CCCC(C1)N2Cc1ccccc1 (stereo unspecified),8.9µM*,?,?,?,?,?
O=C(OCc1ccc([N+](=O)[O-])cc1)c1cc([N+](=O)[O-])ccc1N1CCOCC1,-14%,-26%,-29%,?,?,-27
O=C1C=CCC(/C=C/c2ccccc2)O1 (stereo unspecified),8.2µM*,0.89µM*,?,?,?,?
COc1ccc(N(CC(=O)Nc2ccccc2F)S(=O)(=O)c2ccc(OC)c(OC)c2)cc1,/,/,-3%,/,/,39
Cn1nnnc1Sc1ccc([N+](=O)[O-])cc1Cl,?,?,-23%,-7%,10µM*,?
COc1cccc(CNc2nc3cc(-c4ccc(OC)c(OC)c4)sc3c(=O)n2C)c1,/,-30%,?,/,-8%,21
COc1ccc(CCNC(=O)Cn2nc(C)c3c(C)n(-c4ccccc4)nc3c2=O)c(OC)c1,/,/,-24%,/,/,-1
O=C(NCc1ccccn1)Nc1cc(Cl)ccc1Cl,/,/,8%,/,/,-67*
COc1cc2c(cc1NC(=O)CSc1ccccc1)oc1ccccc12,3%,/,73%,1%,/,?
O=C(NC1CC1)C1CCN(S(=O)(=O)c2ccc(Cl)c([N+](=O)[O-])c2)CC1,/,/,?,/,/,-103*
O=C(CC(=O)c1ccccc1)Nc1ccc2c(c1)OCCO2,?,-1%,5%,8.9µM*,/,20
COc1ccc(CN(C)CC(=O)Nc2ccc(SC(F)F)cc2)cc1OC,?,-17%,18µM*,?,-19%,-3
O=C1C(CSCc2ccccc2)NC(=S)N1c1ccccc1 (stereo unspecified),/,/,28µM*,/,/,34
Cc1ccc(Oc2nc3c(c(=O)n(Cc4ccccc4)c(=O)n3C)n2C)cc1C,?,-4%,14µM*,?,i,1
CCCn1nc([N+](=O)[O-])c(C(C#N)c2nc3ccccc3s2)c(Cl)c1=O (stereo unspecified),?,/,?,-16%,/,-90*
Cc1nn(Cc2c(F)c(F)c(F)c(F)c2F)c(C)c1NC(=O)c1cccc(COc2ccc(Cl)cc2)c1,?,-27%,-7%,2%,-11%,64
CCCCN(CC)CCOc1cccc2ccccc12,/,?,40µM*,/,?,/
CC1(C)Cc2cccc(OCC(=O)OCC(=O)Nc3cccc(S(N)(=O)=O)c3)c2O1,/,/,-21%,/,/,19
COc1ccc(C(=O)NCCn2cc(SCc3ccc(C(F)(F)F)cc3)c3ccccc32)cc1OC,?,?,22µM*,-12%[46.1 µM],?,-62*
Cc1ccc(NC(CNS(=O)(=O)c2ccc(Cl)cc2)c2ccccc2)cc1 (stereo unspecified),?,?,-12%,?,-28%,-80*
COc1ccc(-n2c3c(cc(C(=O)N4CCCCC4)c2=O)C(=O)CC(C)(C)C3)cc1,10%,14µM*,12%,?,?,-5
c1ccc(Nc2nc3ccccc3n3nnnc23)cc1,/,3%,40%,/,i,51
SMILES,MARV entry inh,VACV Venus inh,FMDV inh,Lassa entry inh,Vaccinia mCherry,HCMV antiviral
O=C(N[C@H]1CC[C@@]23CCCN2C(=O)CCC[C@H]3[C@H]1Cc1ccccc1)c1ccc(Cl)c(C(F)(F)F)c1,/,/,/,/,/,7
O=C(/C=C/c1ccccc1[N+](=O)[O-])N1CCCCC1,4%,/,-14%,2%,/,31
CCc1cccc(N(C)C(N)=Nc2cccc3ccccc23)c1,11µM*,-13%,-16%,13µM*,i,3
C=CCSc1nnc(NC(=O)CCNC(=O)c2ccccc2Cl)s1,/,-3%,-14%,/,-2%,-6
NC1=NC[C@H](c2ccccc2)N1CCc1cc(C(F)(F)F)cc(C(F)(F)F)c1,/,10µM*,?,/,10µM*,-71*
CN(C)c1ccc([C@@H]2[C@@H]([N+](=O)[O-])[C@H]3C=Cc4ccccc4N3[C@H]2C(=O)c2ccc(Cl)cc2)cc1,-14%,15%,-24%,-4%,-13%,-67*
